Active and inactive are the calls of the source. Unless noted, the rule behind the calls is not given here.
Legend:
[1] = system: XIP peptide (Xip251-270) binding; test: XIP fragment 251-270 binding compounds – biochemical, small-molecule microarray, fluorescence 635/667 nm, 0.1 µg/mL protein, primary screen (AID 1182); settings: fluorescent protein binding, 635 nm, higher = more signal, called active from +8 up or from −8 down
[2] = system: XIP peptide (Xip251-270); test: compounds binding XIP fragment 251-270 – biochemical, small-molecule microarray, fluorescence 635/667 nm, 0.5 µg/mL protein, primary screen (AID 1183); settings: fluorescence 635 nm, higher = more signal
[3] = blood-stage malaria parasite viability loss – strain 3D7, DAPI fluorescence, 100 nL, primary screen (AID 1184);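 note: parasites grown inside human red blood cells in medium with human serum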; settings: P. falciparum 3D7 growth, 3 d, higher = more signal
[4] = target: Homeobox protein Hox-A13 (Mus musculus) (UniProt Q62424); test: disruptors of Hoxa13 oligonucleotide interaction – biochemical, fluorescence polarization, labeled oligonucleotide, primary screen (AID 1185); settings: Hoxa13:DNA binding, 15 min, higher = more signal, called active from +8 up or from −8 down
Sequence of Homeobox protein Hox-A13 (Mus musculus) (Q62424 whole entry, looked up): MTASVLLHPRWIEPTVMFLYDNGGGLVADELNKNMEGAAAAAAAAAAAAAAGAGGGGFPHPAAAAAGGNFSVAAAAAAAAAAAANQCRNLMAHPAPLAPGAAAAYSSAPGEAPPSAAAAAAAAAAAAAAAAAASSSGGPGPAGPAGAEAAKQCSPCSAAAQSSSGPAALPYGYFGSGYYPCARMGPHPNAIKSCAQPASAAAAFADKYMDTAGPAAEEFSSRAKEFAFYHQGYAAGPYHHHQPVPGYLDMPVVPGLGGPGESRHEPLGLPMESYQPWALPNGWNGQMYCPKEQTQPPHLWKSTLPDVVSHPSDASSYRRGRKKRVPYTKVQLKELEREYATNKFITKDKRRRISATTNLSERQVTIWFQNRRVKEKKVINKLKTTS

[5] = blockers of DNA damage checkpoint Chk1 activation – imaging, HeLa, hydroxyurea, phospho-Chk1 antibody, percent positive cells, primary screen (AID 1186); settings: hydroxyurea-induced phospho-Chk1 immunofluorescence imaging, higher = more signal
[6] = blockers of DNA damage checkpoint Chk1 activation – imaging, HeLa, hydroxyurea, phospho-Chk1 nuclear intensity, primary screen (AID 1187); settings: hydroxyurea-induced phospho-Chk1 immunofluorescence imaging, higher = more signal

| Compound | composite z-score [1] | composite z-score [2] | z-score [3] | z-score [4] | z-score [5] | z-score [6] |
| --- | --- | --- | --- | --- | --- | --- |
| C=CCN1C(=O)[C@@]2(Cc3ccccc31)N=C(c1ccc(OCCCO)cc1)O[C@H]2c1ccccc1 | 0.619 (inactive) | 0.801 | -1.16 | -4.35 (inactive) | -0.456 (inactive) | -0.416 (inactive) |
| CO[C@H]1O[C@H](CO)[C@@H](OC(=O)Nc2cccc(F)c2)[C@H](OC(=O)Nc2ccccc2)[C@@H]1OC(=O)Nc1ccccc1 | 1.23 (inactive) | 0.82 | -1.26 | -6.57 (inactive) | 0.108 (inactive) | 0.358 (inactive) |
| O=C(N1CCCCC1)[C@]1(Cc2ccccc2)N=C(c2ccc(OCCCO)cc2)O[C@@H]1c1ccccc1 | 0.0557 (inactive) | 0.657 | -2.79 | -4.71 (inactive) | -0.6 (inactive) | -0.641 (inactive) |
| COCCOC(=O)N1C(=O)[C@@]2(c3cc(C#CCC(C(=O)OC)C(=O)OC)ccc31)[C@H](C(=O)N1CCN(c3ncccn3)CC1)[C@H]1C(=O)O[C@H](c3ccccc3)[C@H](c3ccccc3)N1[C@@H]2c1ccccc1OCCO | 0.171 (inactive) | 0.679 | -2.03 | -0.504 (inactive) | 0.0845 (inactive) | 0.176 (inactive) |
| COc1cc2c(cc1OC)CN(C(=O)[C@@H]1[C@H]3C(=O)O[C@H](c4ccccc4)[C@H](c4ccccc4)N3[C@H](c3ccccc3OCCO)[C@@]13C(=O)Nc1ccc(C#CCCO)cc13)CC2 | 2.75 (inactive) | 0.827 | -2.18 | 3.45 (inactive) | 0.14 (inactive) | 0.598 (inactive) |
| COC(=O)[C@@]1(Cc2ccc(OC)cc2)[C@H]2c3cc(C(=O)N(C)C)n(C)c3C[C@H]2CN1C(=O)c1ccccc1 | -0.0515 (inactive) | 0.764 | -1.4 | -3.49 (inactive) | -0.0095 (inactive) | 0.0799 (inactive) |
| O=C1C2C=CC(C(O)c3cccc4ccccc34)N(Nc3ccccc3F)C2C(=O)N1c1ccccc1 (stereo not drawn) | 1.09 (inactive) | 0.871 | 0.71 | -3.52 (inactive) | 0.228 (inactive) | 0.807 (inactive) |
| COCCOC(=O)N1C(=O)[C@@]2(c3cc(C#CC4(O)CCCCCC4)ccc31)[C@H](c1ccc(OCCO)cc1)N1[C@H](c3ccccc3)[C@H](c3ccccc3)OC(=O)[C@H]1[C@@H]2C(=O)N1CCN(c2ncccn2)CC1 | 0.647 (inactive) | 0.61 | -2.06 | 0.253 (inactive) | -0.0615 (inactive) | 0.22 (inactive) |
| CC1(C)[C@@H]2CC(C(O)C3C=CC4C(=O)N(Cc5ccccc5)C(=O)C4N3n3cnnc3)=C[C@H]1C2 (stereo partly drawn) | 0.902 (inactive) | -0.0686 | -0.101 | -3.19 (inactive) | 0.338 (inactive) | -0.115 (inactive) |
| C=C[C@@H](COC(=O)OC(C)(C)C)N(Cc1ccc(OC)cc1)S(=O)(=O)c1ccc(Br)cc1 | 0.323 (inactive) | 0.219 | 0.605 | -0.981 (inactive) | 0.344 (inactive) | 0.447 (inactive) |
| C=CCOC(=O)[C@H]1[C@@H]2C(=O)O[C@@H](c3ccccc3)[C@@H](c3ccccc3)N2[C@@H](c2ccc(OCCOC(=O)[C@@H]3C[C@@H]4C(=O)N[C@@H](CCCCNC(C)=O)C(=O)N4[C@@H]3c3ccc(O)cc3)cc2)[C@]12C(=O)Nc1ccccc12 | 2.75 (inactive) | 0.818 | -1.8 | -1.89 (inactive) | -0.731 (inactive) | 0.21 (inactive) |
| CC(C)C(CO)N1C(=O)[C@@H]2C3C(=O)OCCC/C=C\[C@H]3OC23C=CCN(CCN2CCOCC2)C(=O)[C@@H]13 (stereo partly drawn) | -0.0949 (inactive) | -0.816 | 1.17 | -7 (inactive) | 0.248 (inactive) | -0.0469 (inactive) |
| CCCCCCc1nc(-c2ccc(OC)nc2)cc2c1[Si](C(C)C)(C(C)C)O[C@H]2c1ccccc1 | -0.652 (inactive) | -0.487 | -0.421 | -2.62 (inactive) | -0.732 (inactive) | -0.722 (inactive) |

— PubChem BioAssay
